Source: PubChem BioAssay
EBV gp42 block – Epstein-Barr virus gp42 inhibitors, primary screen, biochemical, uHTS, fluorescence polarization | Glycoprotein 42 (Epstein-Barr virus (strain AG876)), Q1HVG2 | Fluorescence polarization binding assay, mP read-out | inhibition, % (tested at 21.74 µM) | 220,000 compounds, 0.42% hits; in the data active = inhibition above about 50%
Target sequence (Q1HVG2 whole entry, looked up): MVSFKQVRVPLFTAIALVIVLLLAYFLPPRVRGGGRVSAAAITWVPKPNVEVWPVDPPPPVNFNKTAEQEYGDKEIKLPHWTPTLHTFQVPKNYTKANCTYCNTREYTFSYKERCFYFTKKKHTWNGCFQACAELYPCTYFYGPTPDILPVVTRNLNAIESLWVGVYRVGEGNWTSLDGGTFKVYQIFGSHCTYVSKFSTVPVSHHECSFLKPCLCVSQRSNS
MEX-5 binding – MEX-5 zinc finger RNA-binding disruptors – biochemical, C. elegans, fluorescence polarization, MLPCN library, primary screen. activity score (negative = inhibition of binding), % at 10 µM. 300,000 compounds, 0.38% hits. AID 1832, 2009. MEX-5/FITC-TCR2 RNA binding; active compounds read low;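 active = inhibition past about -25% in most replicates, and total fluorescence under double the plate's negative control median, limit read from the data; inconclusive = replicates evenly split on the limit, or fluorescence at least double controls; inactive = too little inhibition in most replicates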;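 note: 0% = DMSO and -100% = 5 µM competing unlabeled TCR2 RNA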
Target sequence (Q9XUB2 whole entry, looked up): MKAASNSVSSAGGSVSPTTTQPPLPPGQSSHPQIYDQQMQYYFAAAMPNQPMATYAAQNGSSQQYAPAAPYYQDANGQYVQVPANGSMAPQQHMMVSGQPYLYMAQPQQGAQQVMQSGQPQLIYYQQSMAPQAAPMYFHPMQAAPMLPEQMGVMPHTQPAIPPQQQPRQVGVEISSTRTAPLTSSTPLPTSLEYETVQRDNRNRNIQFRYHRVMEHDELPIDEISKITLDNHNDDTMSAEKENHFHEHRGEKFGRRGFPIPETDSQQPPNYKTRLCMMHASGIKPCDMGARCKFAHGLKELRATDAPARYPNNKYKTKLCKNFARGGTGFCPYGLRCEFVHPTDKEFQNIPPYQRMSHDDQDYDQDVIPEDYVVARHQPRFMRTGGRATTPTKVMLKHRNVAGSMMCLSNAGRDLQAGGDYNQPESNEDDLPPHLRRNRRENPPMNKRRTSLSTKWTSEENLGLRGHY
Bcl-xL primary – inhibitors of human Bcl-xL, primary screen, biochemical, fluorescence polarization, HTS | Bcl-2-like protein 1 (Homo sapiens), Q07817 | 320,000 compounds, 0.7% hits | inhibition, % at 10.9 µM | GST-Bcl-xL / FITC-Bim BH3 peptide fluorescence polarization;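 active = inhibition above the mean of all tested compounds plus 3 SD, cutoff set per campaign, cut at about 30% in these data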;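 note: 0% = DMSO wells and 100% = unlabeled Bim-BH3 peptide competitor; inhibitors lower millipolarization by displacing the labeled peptide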
GLD-1 RNA inh – GLD-1/TGE RNA complex disruptors, primary screen, biochemical, fluorescence polarization. Female germline-specific tumor suppressor gld-1 (Caenorhabditis elegans), Q17339. purified GLD-1 + fluorescein TGE RNA. inhibition, % at 5.96 µM. 320,000 compounds, 0.44% hits. AID 2280, 2010;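 active = percent inhibition above a per-plate cutoff, the plate mean of test compounds plus 3 SD, cut at about 30% in these data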;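 note: 0% = DMSO wells with GLD-1 and probe and 100% = wells lacking GLD-1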
MCL1 BIM primary – inhibitors of MCL1 binding to BIM-BH3, primary screen, biochemical, fluorescence polarization; GST-MCL1 / FITC-Bim-BH3 fluorescence polarization; Induced myeloid leukemia cell differentiation protein Mcl-1 (Homo sapiens), Q07820; 320,000 compounds, 0.68% hits; inhibition, % at 10.9 µM;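 active = inhibition above the mean inhibition of all tested compounds plus 3 SD, set per campaign, cut at about 40% in these data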;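 note: 0% = DMSO wells and 100% = unlabeled Bim-BH3 peptide control; higher means more loss of mP so more displacement of Bim peptide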
Bcl-xL conf – Bcl-xL inhibitors blocking Bim BH3 binding, confirmation, counter-screen for MCL1 inhibitor project, biochemical, fluorescence polarization. shares compounds with MCL1 BIM primary. GST-Bcl-xL / FITC-Bim BH3 peptide FP binding. inhibition, % at 10.9 µM. 1,700 compounds, 54% hits;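 active = inhibition above a cutoff equal to the mean inhibition of all tested compounds plus 3 SD, cut at about 30% in these data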;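 note: 0% = DMSO wells and 100% = unlabeled Bim BH3 control peptide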
MCL1 inh confirm – inhibitors of MCL1 binding to BIM-BH3, confirmation, biochemical, fluorescence polarization, triplicate; shares compounds with MCL1 BIM primary; GST-MCL1 / FITC-Bim-BH3 fluorescence polarization; inhibition, % at 10.9 µM; 1,700 compounds, 61% hits;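 active = inhibition above the average of all tested compounds plus 3 SD, cut at about 40% in these data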;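 note: 0% = DMSO wells and 100% = unlabeled Bim-BH3 control peptide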
Numbers without * were called inactive; ? = inconclusive; · = no result given. Rows were chosen to be rich in hits. Some 1.3% of all compounds tested hit in one or more screens of this group.

SMILES	EBV gp42 block	MEX-5 binding	Bcl-xL primary	GLD-1 RNA inh	MCL1 BIM primary	Bcl-xL conf	MCL1 inh confirm
CCc1cccc(OCC(=O)Nc2cc(S(=O)(=O)N3CCOCC3)ccc2N2CCCC2)c1	·	0.8	4.6	1.4	-2.9	·	·
COc1ccc(CN(CC2CCCO2)C(=O)c2cc3sccc3n2C)c(OC)c1 (stereo unspecified)	5.9	-0.1	-0.2	1.7	4.3	·	·
Cc1ccc2[nH]c3c(c2c1)CN(C(=O)CN1CCN(Cc2ccc4c(c2)OCO4)CC1)CC3	11.4	-0.9	19.4	11.3	10.6	·	·
C[n+]1c(/C=C/c2ccc(O)cc2)ccc2ccccc21	·	19.7	-20.3	-179.9	-34.6	·	·
O=c1oc2c(CN3CCOCC3)c(O)ccc2c2c1CCC2	-17.4	·	4.0	-6.2	10.0	·	·
O=C(NCCc1ccccc1)c1ccc(=O)oc1	-11.1	2.0	-4.0	-5.9	-14.6	·	·
O=C(NCCO)c1ccc2nc(-c3ccco3)c(-c3ccco3)nc2c1	-4.1	-38.7*	42.9*	20.6	56.5*	59.6*	77.4*
Cc1cc2ncn(-c3ncccc3[N+](=O)[O-])c2cc1C	·	-8.8	85.5*	79.5*	101.7*	22.9	34.0
Oc1cccc(C=NCc2ccccc2)c1O	2.1	-0.2	29.7	12.5	63.7*	32.2*	65.1*
Cc1ccc2[nH]c3c(c2c1)CN(C(=O)CN1CCN(c2ccccn2)CC1)CC3	15.0	-9.9	65.6*	37.7*	58.1*	13.4	15.0
Cc1cccc(C)c1NC(=O)/C(C#N)=C/c1ccc(-c2ccc(C(=O)O)cc2)o1	·	-21.7	8.1	1.1	6.0	·	·
CCCn1c(/C=C/c2ccccc2)nc2ccccc21	-6.6	-2.9	1.8	-4.3	-0.2	·	·
Cn1c(N)c(C(=O)CSc2nnc(C3CC3)n2-c2ccccc2)c(=O)n(C)c1=O	·	·	2.9	1.4	58.2*	4.3	4.9
COc1ccc(CNC(=O)CCC(=O)Nc2nnc(CC(C)C)s2)cc1	-7.0	1.1	0.2	2.9	2.7	·	·
CCCNc1c(F)c(F)c2c(C)c3ccccc3nc2c1F	133.9*	-28.8*	114.4*	83.2*	125.2*	106.1*	122.5*
CN(CC(=O)NCc1ccco1)C(=O)C1CC(=O)N(c2ccc3c(c2)OCCO3)C1 (stereo unspecified)	·	·	-2.9	-2.8	-10.5	·	·
Cc1c(S(=O)(=O)c2ccccn2)c(N)n(Cc2ccccc2Cl)c1C	-0.6	-4.4	20.6	10.7	26.5	·	·
Oc1ccc(/C=N/Nc2ccnc3cc(Cl)ccc23)cc1O	9.5	-3.5	0.1	-6.9	-7.3	·	·
Cc1cc(/C=C\c2ccc3cc(N(C)C)ccc3[n+]2C)c(C)n1-c1ccccc1	·	·	53.5*	139.1*	132.0*	40.8*	101.4*
O=C(/C=C1\NC2(CCCC2)Cc2ccccc21)C(=O)N/N=C/c1ccc(O)c(O)c1	1.7	-4.5	4.5	-5.4	41.6*	30.7*	43.0*
O=C(COc1cccnc1[N+](=O)[O-])Nc1ncc(Cl)cc1Cl	·	·	64.1*	30.7	78.3*	60.8*	98.5*
O=C1CC2(CCN(C(=O)c3ccc([N+](=O)[O-])cc3)CC2)Oc2ccccc21	·	4.0	6.3	-0.5	4.2	·	·
CC1(C)CC(=O)C2=C(C1)OC(N)=C(C#N)C21CCN(Cc2ccccc2)CC1	5.9	-14.9	73.9*	30.3	72.8*	63.1*	69.8*
Cc1cc(C=O)c2c(c1)C=CC1(Oc3ccccc3C(=O)N1C)O2 (stereo unspecified)	6.6	-1.7	58.3*	108.8*	52.9*	11.3	14.9
CCC1=NNc2cccc3c(OC)ccc1c23	-0.7	-0.5	115.7*	10.9	125.9*	45.1*	37.5
SMILES	EBV gp42 block	MEX-5 binding	Bcl-xL primary	GLD-1 RNA inh	MCL1 BIM primary	Bcl-xL conf	MCL1 inh confirm
COC(=O)C[C@H]1c2cc(C(F)(F)F)ccc2S(=O)(=O)N1C1CCCCC1	·	3.1	2.2	0.7	5.3	·	·
COc1ccc(C(=O)Nc2ccc(NC(=O)c3ccccc3)cc2)cc1S(=O)(=O)N1CCOCC1	·	-2.2	0.8	1.5	-3.8	·	·
COc1ccc(NC(=S)N(CCc2c(C)[nH]c3ccc(C)cc23)Cc2cccs2)cc1	-3.3	3.3	-2.5	9.0	5.0	·	·
CCOc1cc(Br)c(Br)c(C=Nc2ccc(NC(C)=O)cc2)c1O	131.2*	-1.9	31.1*	2.9	44.2*	71.0*	116.4*
Cc1ccccc1NC(=O)NC1(C(=O)NCC2CCCO2)CCCCC1 (stereo unspecified)	·	3.6	1.3	4.5	-3.3	·	·
CCN(CCC(=O)Nc1cc([N+](=O)[O-])ccc1OC)Cc1ccccc1	-3.6	-0.7	-3.1	5.2	3.4	·	·
CC(=O)c1ccc2c(c1)C1C=CCC1C(c1ccc(S(=O)(=O)N3CCOCC3)cc1)N2 (stereo unspecified)	6.5	·	22.4	-0.8	9.6	·	·
CC(=O)c1sc2nc(-c3cccs3)cc(C(F)(F)F)c2c1N	-94.8	-30.0*	63.0*	-4.5	68.5*	73.7*	83.3*
Cc1ccccc1C1C(C#N)=C2N=C(N)c3c(sc4c3CCCCC4)N2C2=C1C(=O)CCC2 (stereo unspecified)	20.8	-3.3	61.4*	48.7*	66.9*	53.5*	68.1*
COc1ccc(NC(=O)c2c3c(nc4ccccc24)CCC3)cc1S(=O)(=O)N1CCOCC1	36.9	-6.5	9.6	3.7	49.9*	15.5	44.9*
O=C(/C=C/c1ccc(Cl)c([N+](=O)[O-])c1)Nc1ccc(NC(=O)c2ccco2)cc1	4.2	-0.6	·	·	·	·	·
Oc1ccc(/C=N/Nc2ccnc3cc(Cl)ccc23)c(O)c1O	·	-0.3	19.3	-14.2	53.5*	32.5*	37.5
Nc1c(C(=O)NC2CC2)c2nc3ccccc3nc2n1-c1ccc2c(c1)OCO2	29.4	-7.5	42.4*	27.1	61.1*	34.8*	41.7*
Cc1ccccc1C(=O)N1CCC(C(=O)N2CCN(S(=O)(=O)c3ccccc3F)CC2)CC1	-30.1	2.2	-4.3	-0.3	-4.0	·	·
CC(c1nc2ccccc2c(=O)[nH]1)N(C)c1ccc2ccccc2c1 (stereo unspecified)	5.8	2.5	74.2*	77.8*	86.5*	12.4	22.1
